# Measured values published in ChEMBL document CHEMBL5606460, “ASAP - DENV-2 NS2B-NS3 protease fluorescence single point” (2024).
# Hit rate of the full screen: of about 2,000 compounds, about 110 (5.5%) showed an effect of 50% or more. Shown is part of a subset that was picked to be rich in strong results.
# Target: Genome polyprotein (dengue virus type 2) (UniProt P29990)
# [1] = Thailand/16681/1984, Concentration 25.0 uM, Number of replicates 1.0
compound,measurement,setting,value
Cc1cc(CO)c2cccc(Cc3cccc(C(=O)N4CCC(CN)CC4)c3)c2n1,inhibition,"Thailand/16681/1984, Concentration 49.95 uM, Number of replicates 2.0, Standard deviation 0.03521723226612688 %",98.6%
same,inhibition,"Thailand/16681/1984, Concentration 99.9 uM, Number of replicates 2.0, Standard deviation 0.007908771829372243 %",98.5%
Cc1cc(CO)c2cccc(Cc3ccccc3C(=O)N3CC[C@@H](CO)C3)c2n1,inhibition,"Thailand/16681/1984, Concentration 49.95 uM, Number of replicates 2.0, Standard deviation 0.1537915321395842 %",-0.863%
same,inhibition,"Thailand/16681/1984, Concentration 99.9 uM, Number of replicates 2.0, Standard deviation 0.5490500301245094 %",3.93%
Cc1cc(CO)c2cccc(Cc3cccc(C(=O)N4CCC(C(=O)O)CC4)c3)c2n1,inhibition,"Thailand/16681/1984, Concentration 49.95 uM, Number of replicates 2.0, Standard deviation 0.11067239798039237 %",-0.531%
same,inhibition,"Thailand/16681/1984, Concentration 99.9 uM, Number of replicates 2.0, Standard deviation 0.04599367566818035 %",2.3%
Cc1cc(CO)c2cccc(Cc3ccccc3C(=O)N3CCC(C(=O)O)CC3)c2n1,inhibition,"Thailand/16681/1984, Concentration 49.95 uM, Number of replicates 2.0, Standard deviation 0.622352552136526 %",0.457%
same,inhibition,"Thailand/16681/1984, Concentration 99.9 uM, Number of replicates 2.0, Standard deviation 0.7955477281018075 %",4.68%
Cc1cc(CO)c2cccc(Cc3cccc(C(=O)N4CC[C@@H](CO)C4)c3)c2n1,inhibition,"Thailand/16681/1984, Concentration 49.95 uM, Number of replicates 2.0, Standard deviation 1.5846275376108605 %",1.42%
same,inhibition,"Thailand/16681/1984, Concentration 99.9 uM, Number of replicates 2.0, Standard deviation 0.9371220268229934 %",23.4%
O=Cc1ccc(N2CCC(C(=O)NC3CN(C(c4ccccc4)c4ccccc4)C3)CC2)cc1,inhibition,[1],2.62%
CC(C)N(C[C@H](O)COc1ccc(CC(N)=O)cc1)C(=O)C1CCN(c2ccc(C=O)cc2)CC1,inhibition,[1],13.4%
Cc1ccc(S(N)(=O)=O)c(NCc2ccc(N3CCN(C)CC3)cc2)c1,inhibition,"Thailand/16681/1984, Concentration 49.5 uM, Number of replicates 2.0, Standard deviation 0.9591550294519122 %",-0.337%
same,inhibition,"Thailand/16681/1984, Concentration 99.01 uM, Number of replicates 2.0, Standard deviation 0.6629248720953049 %",1.24%
same,inhibition,"Thailand/16681/1984, Concentration 198.0 uM, Number of replicates 2.0, Standard deviation 0.09920698004573132 %",1.03%
CCc1ccc(CN(CC(C)C)C(=O)C2CCN(c3ccc(C=O)cc3)CC2)cc1,inhibition,[1],13.3%
O=Cc1ccc(N2CCC(C(=O)Nc3ccccc3Sc3ccccc3)CC2)cc1,inhibition,[1],12.1%
CNC(=O)c1cc(Cl)ccc1NS(=O)(=O)c1cccc(S(N)(=O)=O)c1,inhibition,"Thailand/16681/1984, Concentration 49.5 uM, Number of replicates 2.0, Standard deviation 0.4003966624337367 %",1.73%
same,inhibition,"Thailand/16681/1984, Concentration 99.01 uM, Number of replicates 2.0, Standard deviation 1.0615056375609497 %",3.26%
same,inhibition,"Thailand/16681/1984, Concentration 198.0 uM, Number of replicates 2.0, Standard deviation 0.04640199433655389 %",5.28%
CNC(=O)[C@H]1CCCN1S(=O)(=O)c1ccc(Oc2ccccc2Cl)cc1,inhibition,"Thailand/16681/1984, Concentration 49.5 uM, Number of replicates 2.0, Standard deviation 0.43290983719310167 %",-4.62%
same,inhibition,"Thailand/16681/1984, Concentration 99.01 uM, Number of replicates 2.0, Standard deviation 1.120416310773355 %",-4.38%
same,inhibition,"Thailand/16681/1984, Concentration 198.0 uM, Number of replicates 2.0, Standard deviation 0.24124704358981106 %",-3.59%
NC(=O)c1ccccc1NS(=O)(=O)c1ccc(Oc2ccccc2Cl)cc1,inhibition,"Thailand/16681/1984, Concentration 49.5 uM, Number of replicates 2.0, Standard deviation 0.6673279112123895 %",5.67%
same,inhibition,"Thailand/16681/1984, Concentration 99.01 uM, Number of replicates 2.0, Standard deviation 2.0636931261780913 %",38.8%
same,inhibition,"Thailand/16681/1984, Concentration 198.0 uM, Number of replicates 2.0, Standard deviation 0.3870011295715193 %",81.3%
CNC(=O)c1cc(Cl)ccc1NS(=O)(=O)c1cccc(Oc2ccccc2)c1,inhibition,"Thailand/16681/1984, Concentration 49.5 uM, Number of replicates 2.0, Standard deviation 1.273206391645472 %",8.45%
same,inhibition,"Thailand/16681/1984, Concentration 99.01 uM, Number of replicates 2.0, Standard deviation 0.33776821571418564 %",23.8%
same,inhibition,"Thailand/16681/1984, Concentration 198.0 uM, Number of replicates 2.0, Standard deviation 0.06600533651594093 %",89.9%
CNC(=O)c1cc(Cl)ccc1NS(=O)(=O)c1ccc(F)c(C(=O)N2CCCC2)c1,inhibition,"Thailand/16681/1984, Concentration 49.5 uM, Number of replicates 2.0, Standard deviation 0.7714528805703116 %",-4.6%
same,inhibition,"Thailand/16681/1984, Concentration 99.01 uM, Number of replicates 2.0, Standard deviation 1.6986403894371052 %",-2.1%
same,inhibition,"Thailand/16681/1984, Concentration 198.0 uM, Number of replicates 2.0, Standard deviation 1.4542094148600992 %",1.16%
